# Results taken from PMC7862700, “An all-to-all approach to the identification of sequence-specific readers for epigenetic DNA modifications on cytosine”.
# Tests used:
# Assay in all cases: DAPPL (digital affinity profiling via proximity ligation, sequencing); 10 mM Tris-HCl pH 7.5, 50 mM NaCl, 1 mM DTT, 4% glycerol, room temperature, 30 min; GST-TFs on glutathione beads, 16-mer random dsDNA library, 0.1% formaldehyde crosslink after washing; high values mean tight binding
# [1] = target: T1, FLI1 (Homo sapiens, UniProt Q01543 1-452); settings: protein: recombinant; tags: N-terminal GST; dsDNA, one strand shown
# T1 sequence: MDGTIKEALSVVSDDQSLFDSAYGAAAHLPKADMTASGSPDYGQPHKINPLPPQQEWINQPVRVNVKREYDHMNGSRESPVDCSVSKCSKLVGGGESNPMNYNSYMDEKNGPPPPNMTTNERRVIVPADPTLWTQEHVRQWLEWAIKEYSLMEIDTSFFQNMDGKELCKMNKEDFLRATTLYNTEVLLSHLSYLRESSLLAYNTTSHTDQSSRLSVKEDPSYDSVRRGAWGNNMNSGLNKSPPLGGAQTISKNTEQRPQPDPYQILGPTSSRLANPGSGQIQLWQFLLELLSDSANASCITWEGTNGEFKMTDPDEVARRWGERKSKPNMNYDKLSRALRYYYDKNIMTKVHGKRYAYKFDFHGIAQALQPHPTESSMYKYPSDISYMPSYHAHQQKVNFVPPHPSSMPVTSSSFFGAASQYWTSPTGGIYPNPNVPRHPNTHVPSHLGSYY
# In short: (§1)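 Sequencing on an Illumina NextSeq500 followed washing, crosslinking with 0.1% formaldehyde, proximity ligation (BsaI/T4 ligase, 1 h, 37 °C) and PCR amplification of pools that had been incubated for 30 min at room temperature with 200 nmole of a random double-stranded 16-mer DNA library in Tris/NaCl/DTT/glycerol buffer. Each pool held DNA-barcoded human transcription factors, expressed in yeast as GST fusions and captured on glutathione beads, plus a tag-only sample. Binding signal is a hexamer's read frequency for a factor divided by its frequency in the tag-only sample.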
# [2] = target: T2, ELK1 (Homo sapiens, UniProt P19419 1-428); settings: protein: recombinant; tags: N-terminal GST; dsDNA, one strand shown
# T2 sequence: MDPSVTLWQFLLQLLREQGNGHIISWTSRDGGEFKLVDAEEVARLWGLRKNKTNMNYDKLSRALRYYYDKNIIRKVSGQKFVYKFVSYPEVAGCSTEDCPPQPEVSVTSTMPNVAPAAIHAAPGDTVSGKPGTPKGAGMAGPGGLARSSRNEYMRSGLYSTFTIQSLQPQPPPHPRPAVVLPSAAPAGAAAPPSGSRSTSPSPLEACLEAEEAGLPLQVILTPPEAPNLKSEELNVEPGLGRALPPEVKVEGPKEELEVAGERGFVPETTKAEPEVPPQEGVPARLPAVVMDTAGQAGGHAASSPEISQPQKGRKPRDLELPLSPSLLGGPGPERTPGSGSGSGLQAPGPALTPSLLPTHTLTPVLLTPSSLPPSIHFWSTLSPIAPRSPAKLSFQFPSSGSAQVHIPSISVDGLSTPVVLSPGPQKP
# In short: as §1
# [3] = target: T3, GABPA (Homo sapiens, UniProt Q06546 1-454); settings: protein: recombinant; tags: N-terminal GST; dsDNA, one strand shown
# T3 sequence: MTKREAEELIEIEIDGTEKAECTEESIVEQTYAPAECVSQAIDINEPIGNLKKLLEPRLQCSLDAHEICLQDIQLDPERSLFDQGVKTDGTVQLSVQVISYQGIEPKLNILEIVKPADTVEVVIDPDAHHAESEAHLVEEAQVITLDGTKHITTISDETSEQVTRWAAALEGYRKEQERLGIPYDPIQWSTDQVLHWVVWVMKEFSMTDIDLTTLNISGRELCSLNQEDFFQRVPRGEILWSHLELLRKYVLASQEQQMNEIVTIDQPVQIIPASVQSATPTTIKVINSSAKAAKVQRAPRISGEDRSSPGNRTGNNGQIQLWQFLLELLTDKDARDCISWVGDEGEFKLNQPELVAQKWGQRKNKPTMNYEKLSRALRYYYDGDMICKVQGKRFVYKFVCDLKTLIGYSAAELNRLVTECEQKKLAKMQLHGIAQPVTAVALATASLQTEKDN
# In short: as §1
# [4] = target: T4, ERG (Homo sapiens, UniProt P11308 1-479); settings: protein: recombinant; tags: N-terminal GST; dsDNA, one strand shown
# T4 sequence: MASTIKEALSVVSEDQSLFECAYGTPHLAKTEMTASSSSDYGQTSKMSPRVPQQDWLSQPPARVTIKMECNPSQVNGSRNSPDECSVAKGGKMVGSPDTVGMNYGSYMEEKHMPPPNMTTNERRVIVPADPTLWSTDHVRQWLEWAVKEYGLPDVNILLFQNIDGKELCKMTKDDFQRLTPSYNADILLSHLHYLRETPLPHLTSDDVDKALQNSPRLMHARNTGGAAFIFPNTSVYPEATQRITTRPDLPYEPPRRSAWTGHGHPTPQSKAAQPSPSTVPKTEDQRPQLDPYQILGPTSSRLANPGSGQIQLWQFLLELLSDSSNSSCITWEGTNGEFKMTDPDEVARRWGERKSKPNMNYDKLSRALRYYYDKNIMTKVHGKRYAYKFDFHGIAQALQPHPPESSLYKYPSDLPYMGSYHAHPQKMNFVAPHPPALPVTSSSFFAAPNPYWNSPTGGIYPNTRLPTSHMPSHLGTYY
# In short: as §1
# [5] = target: ELF1 (Homo sapiens, UniProt P32519 1-619); settings: protein: recombinant; tags: N-terminal GST; dsDNA, one strand shown
# ELF1, sequence (P32519 whole entry): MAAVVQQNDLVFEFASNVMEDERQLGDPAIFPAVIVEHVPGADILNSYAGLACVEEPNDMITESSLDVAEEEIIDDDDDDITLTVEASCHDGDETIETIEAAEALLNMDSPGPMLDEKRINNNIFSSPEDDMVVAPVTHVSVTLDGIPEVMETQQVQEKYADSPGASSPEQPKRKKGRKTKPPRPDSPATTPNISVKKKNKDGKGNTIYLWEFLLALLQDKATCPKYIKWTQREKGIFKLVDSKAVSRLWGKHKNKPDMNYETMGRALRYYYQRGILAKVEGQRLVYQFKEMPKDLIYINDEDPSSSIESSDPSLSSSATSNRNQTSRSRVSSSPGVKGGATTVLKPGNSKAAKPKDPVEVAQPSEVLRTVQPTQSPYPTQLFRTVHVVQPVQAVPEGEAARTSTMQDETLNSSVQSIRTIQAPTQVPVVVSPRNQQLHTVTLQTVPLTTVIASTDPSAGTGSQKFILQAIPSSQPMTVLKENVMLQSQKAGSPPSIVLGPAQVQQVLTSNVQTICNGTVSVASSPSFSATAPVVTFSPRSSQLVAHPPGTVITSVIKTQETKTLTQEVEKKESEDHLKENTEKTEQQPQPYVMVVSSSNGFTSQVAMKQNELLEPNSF
# In short: as §1
# [6] = target: T5, EHF (Homo sapiens, UniProt Q9NZC4 1-300); settings: protein: recombinant; tags: N-terminal GST; dsDNA, one strand shown
# T5 sequence: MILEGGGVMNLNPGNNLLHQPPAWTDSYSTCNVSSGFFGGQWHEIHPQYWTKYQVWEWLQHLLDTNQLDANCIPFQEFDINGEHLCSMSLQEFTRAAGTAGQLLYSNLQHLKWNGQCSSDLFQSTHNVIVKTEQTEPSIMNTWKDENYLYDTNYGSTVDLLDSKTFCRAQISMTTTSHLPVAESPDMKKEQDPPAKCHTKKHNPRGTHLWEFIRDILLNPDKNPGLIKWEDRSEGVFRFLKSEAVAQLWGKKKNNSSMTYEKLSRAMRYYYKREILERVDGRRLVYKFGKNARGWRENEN
# In short: as §1
# [7] = target: SPI1 (Homo sapiens, UniProt P17947 1-270); settings: protein: recombinant; tags: N-terminal GST; dsDNA, one strand shown
# In short: as §1
# [8] = target: SPIB (Homo sapiens, UniProt Q01892 1-262); settings: protein: recombinant; tags: N-terminal GST; dsDNA, one strand shown
# SPIB, sequence (Q01892 whole entry): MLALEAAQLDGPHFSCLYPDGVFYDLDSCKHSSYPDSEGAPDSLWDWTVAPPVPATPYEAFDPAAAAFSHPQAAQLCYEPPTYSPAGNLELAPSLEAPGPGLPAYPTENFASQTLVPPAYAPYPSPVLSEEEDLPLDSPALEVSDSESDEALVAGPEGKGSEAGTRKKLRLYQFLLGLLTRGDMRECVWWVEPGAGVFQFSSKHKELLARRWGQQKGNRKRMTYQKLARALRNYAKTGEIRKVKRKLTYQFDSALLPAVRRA
# In short: as §1
# [9] = target: T6, ELK3 (Homo sapiens, UniProt P41970 1-407); settings: protein: recombinant; tags: N-terminal GST; dsDNA, one strand shown
# T6 sequence: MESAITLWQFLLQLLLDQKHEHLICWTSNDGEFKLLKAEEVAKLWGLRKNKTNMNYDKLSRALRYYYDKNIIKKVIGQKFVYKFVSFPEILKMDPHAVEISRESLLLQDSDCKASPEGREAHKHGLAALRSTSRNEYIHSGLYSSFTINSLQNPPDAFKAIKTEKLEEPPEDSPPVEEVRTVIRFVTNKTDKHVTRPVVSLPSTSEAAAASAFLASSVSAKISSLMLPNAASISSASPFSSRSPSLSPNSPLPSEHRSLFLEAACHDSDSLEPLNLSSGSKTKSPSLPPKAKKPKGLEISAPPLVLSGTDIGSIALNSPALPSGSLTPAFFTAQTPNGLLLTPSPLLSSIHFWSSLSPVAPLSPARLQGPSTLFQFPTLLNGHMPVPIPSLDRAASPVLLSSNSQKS
# In short: as §1
# [10] = target: T7, FEV (Homo sapiens, UniProt Q99581 1-238); settings: protein: recombinant; tags: N-terminal GST; dsDNA, one strand shown
# T7 sequence: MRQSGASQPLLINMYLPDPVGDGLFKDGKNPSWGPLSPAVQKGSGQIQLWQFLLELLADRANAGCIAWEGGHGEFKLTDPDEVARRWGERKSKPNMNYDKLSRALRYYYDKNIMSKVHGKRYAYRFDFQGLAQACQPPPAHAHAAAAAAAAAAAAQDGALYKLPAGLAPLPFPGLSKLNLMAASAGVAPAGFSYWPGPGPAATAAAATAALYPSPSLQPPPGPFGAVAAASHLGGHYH
# In short: as §1
# [11] = target: ETV5 (Homo sapiens, UniProt P41161 1-510); settings: protein: recombinant; tags: N-terminal GST; dsDNA, one strand shown
# ETV5, sequence (P41161 whole entry): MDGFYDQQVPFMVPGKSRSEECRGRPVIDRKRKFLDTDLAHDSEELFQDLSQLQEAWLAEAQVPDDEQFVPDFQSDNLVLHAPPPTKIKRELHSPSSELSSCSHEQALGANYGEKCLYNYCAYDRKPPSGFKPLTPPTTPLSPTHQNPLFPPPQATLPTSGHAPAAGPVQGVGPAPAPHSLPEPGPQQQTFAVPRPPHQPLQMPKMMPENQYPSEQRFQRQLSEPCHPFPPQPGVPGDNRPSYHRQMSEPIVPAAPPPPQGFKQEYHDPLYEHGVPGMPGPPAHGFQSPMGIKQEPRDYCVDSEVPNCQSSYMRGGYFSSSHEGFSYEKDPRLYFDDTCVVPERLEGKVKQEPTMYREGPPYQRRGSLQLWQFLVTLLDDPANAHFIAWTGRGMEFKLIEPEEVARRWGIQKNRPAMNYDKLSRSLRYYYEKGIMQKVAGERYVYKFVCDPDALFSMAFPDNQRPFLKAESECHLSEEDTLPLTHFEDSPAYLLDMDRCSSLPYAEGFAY
# In short: as §1
# [12] = target: HSF1 (Homo sapiens, UniProt Q00613 1-529); settings: protein: recombinant; tags: N-terminal GST; chain copies: 3; dsDNA, one strand shown
# HSF1, sequence (Q00613 whole entry): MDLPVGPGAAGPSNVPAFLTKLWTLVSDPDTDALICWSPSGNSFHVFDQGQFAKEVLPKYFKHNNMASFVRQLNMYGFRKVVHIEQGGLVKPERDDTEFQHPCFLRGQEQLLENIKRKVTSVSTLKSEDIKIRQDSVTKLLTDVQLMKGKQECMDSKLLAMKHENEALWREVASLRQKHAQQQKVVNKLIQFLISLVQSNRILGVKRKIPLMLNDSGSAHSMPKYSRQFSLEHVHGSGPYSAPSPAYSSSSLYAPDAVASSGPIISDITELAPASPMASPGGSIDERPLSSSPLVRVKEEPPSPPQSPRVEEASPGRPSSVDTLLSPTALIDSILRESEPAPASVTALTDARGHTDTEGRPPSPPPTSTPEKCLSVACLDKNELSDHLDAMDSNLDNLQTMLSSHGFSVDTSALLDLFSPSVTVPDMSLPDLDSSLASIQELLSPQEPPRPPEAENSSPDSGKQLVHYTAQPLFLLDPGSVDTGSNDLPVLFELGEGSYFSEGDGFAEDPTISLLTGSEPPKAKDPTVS
# In short: as §1
# [13] = target: T8, SPIC (Homo sapiens, UniProt Q8N5J4 1-248); settings: protein: recombinant; tags: N-terminal GST; dsDNA, one strand shown
# T8 sequence: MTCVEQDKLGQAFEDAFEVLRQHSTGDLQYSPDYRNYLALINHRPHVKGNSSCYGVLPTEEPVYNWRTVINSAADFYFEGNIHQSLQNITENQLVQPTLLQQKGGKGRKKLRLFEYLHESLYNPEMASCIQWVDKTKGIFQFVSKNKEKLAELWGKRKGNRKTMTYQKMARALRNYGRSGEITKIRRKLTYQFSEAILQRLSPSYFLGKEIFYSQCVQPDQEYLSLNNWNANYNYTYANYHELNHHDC
# In short: as §1
# [14] = target: ELF4 (Homo sapiens, UniProt Q99607 1-663); settings: protein: recombinant; tags: N-terminal GST; dsDNA, one strand shown
# ELF4, sequence (Q99607 whole entry): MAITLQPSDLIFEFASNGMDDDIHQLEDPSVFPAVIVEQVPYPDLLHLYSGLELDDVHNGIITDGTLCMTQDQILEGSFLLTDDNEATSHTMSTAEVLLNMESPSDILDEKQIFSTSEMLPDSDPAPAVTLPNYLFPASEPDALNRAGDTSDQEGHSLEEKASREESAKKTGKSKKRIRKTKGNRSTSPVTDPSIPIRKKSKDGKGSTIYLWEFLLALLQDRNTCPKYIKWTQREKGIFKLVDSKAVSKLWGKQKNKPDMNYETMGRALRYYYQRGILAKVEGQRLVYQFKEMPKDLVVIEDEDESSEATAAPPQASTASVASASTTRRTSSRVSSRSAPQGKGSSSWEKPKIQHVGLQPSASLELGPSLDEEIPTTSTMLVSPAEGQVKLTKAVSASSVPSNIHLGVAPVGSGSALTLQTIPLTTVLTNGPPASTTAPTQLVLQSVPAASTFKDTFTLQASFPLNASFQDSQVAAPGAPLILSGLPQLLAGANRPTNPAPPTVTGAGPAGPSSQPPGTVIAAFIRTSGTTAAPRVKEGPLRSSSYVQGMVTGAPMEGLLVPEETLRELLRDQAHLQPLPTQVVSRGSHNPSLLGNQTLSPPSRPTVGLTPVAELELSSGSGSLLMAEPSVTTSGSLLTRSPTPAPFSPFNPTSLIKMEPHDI
# In short: as §1
# [15] = target: T9, ELK4 (Homo sapiens, UniProt P28324-2 1-405); settings: protein: recombinant; tags: N-terminal GST; dsDNA, one strand shown
# T9 sequence: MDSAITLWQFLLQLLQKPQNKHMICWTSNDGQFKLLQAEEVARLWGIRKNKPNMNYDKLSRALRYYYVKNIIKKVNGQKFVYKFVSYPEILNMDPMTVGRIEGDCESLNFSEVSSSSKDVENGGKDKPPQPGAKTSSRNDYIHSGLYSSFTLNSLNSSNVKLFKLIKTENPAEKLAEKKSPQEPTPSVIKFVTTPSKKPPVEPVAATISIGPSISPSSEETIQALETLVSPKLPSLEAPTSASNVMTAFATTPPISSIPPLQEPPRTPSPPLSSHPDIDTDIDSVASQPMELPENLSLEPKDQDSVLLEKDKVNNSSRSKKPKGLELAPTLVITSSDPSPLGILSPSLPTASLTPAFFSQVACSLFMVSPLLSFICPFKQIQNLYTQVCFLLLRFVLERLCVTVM
# In short: as §1
# [16] = target: T10, ETV2 (Homo sapiens, UniProt O00321 1-342); settings: protein: recombinant; tags: N-terminal GST; dsDNA, one strand shown
# T10 sequence: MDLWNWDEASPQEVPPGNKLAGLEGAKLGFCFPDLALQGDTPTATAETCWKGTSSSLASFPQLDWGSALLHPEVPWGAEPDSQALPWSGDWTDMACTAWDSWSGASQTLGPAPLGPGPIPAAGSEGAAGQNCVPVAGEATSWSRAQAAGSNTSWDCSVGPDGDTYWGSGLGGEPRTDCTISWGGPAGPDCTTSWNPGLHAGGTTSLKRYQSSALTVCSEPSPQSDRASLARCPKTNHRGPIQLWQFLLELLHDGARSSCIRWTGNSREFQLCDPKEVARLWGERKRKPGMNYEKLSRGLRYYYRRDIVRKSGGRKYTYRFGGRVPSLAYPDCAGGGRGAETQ
# In short: as §1
# [17] = target: T11, ELF3 (Homo sapiens, UniProt P78545 1-371); settings: protein: recombinant; tags: N-terminal GST; dsDNA, one strand shown
# T11 sequence: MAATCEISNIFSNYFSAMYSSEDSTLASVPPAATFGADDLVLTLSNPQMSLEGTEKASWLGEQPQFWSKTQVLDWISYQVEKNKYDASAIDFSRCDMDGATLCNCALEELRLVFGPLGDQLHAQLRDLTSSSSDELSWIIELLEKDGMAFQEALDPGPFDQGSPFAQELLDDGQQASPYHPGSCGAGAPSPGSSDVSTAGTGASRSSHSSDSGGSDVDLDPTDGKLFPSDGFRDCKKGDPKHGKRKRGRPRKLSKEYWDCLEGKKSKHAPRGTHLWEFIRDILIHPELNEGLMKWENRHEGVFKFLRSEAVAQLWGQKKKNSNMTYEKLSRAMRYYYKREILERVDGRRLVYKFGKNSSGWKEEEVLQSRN
# In short: as §1
# [18] = target: CRX (Homo sapiens, UniProt O43186 1-299); settings: protein: recombinant; tags: N-terminal GST; dsDNA, one strand shown
# CRX, sequence (O43186 whole entry): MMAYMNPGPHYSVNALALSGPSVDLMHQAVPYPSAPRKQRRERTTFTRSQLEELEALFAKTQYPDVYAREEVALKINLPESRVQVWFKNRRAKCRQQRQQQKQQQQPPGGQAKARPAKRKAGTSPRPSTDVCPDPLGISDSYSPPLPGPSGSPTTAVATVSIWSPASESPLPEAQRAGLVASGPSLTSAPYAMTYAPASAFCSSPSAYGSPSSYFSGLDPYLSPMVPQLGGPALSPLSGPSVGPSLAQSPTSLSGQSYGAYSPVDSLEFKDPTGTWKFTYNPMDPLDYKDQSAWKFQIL
# In short: as §1
# [19] = target: ETV1 (Homo sapiens, UniProt P50549 1-477); settings: protein: recombinant; tags: N-terminal GST; dsDNA, one strand shown
# ETV1, sequence (P50549 whole entry): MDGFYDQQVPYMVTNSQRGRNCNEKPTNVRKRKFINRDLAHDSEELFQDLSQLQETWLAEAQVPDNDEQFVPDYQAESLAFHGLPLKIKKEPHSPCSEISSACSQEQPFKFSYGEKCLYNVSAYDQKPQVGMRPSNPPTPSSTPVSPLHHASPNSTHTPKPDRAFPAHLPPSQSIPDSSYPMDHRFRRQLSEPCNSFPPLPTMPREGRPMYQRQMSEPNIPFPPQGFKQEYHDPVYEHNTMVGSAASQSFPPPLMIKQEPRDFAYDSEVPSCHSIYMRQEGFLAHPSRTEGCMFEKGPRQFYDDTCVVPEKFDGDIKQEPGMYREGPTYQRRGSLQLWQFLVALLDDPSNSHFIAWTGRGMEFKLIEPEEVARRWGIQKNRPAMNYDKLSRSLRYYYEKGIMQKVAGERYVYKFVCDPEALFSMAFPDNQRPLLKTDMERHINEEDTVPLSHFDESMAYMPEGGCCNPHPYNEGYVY
# In short: as §1
sequence,measurement,setting,value
CTCCAC,binding signal,[1],"1.56 fold enrichment (6-mer frequency, TF over GST control)"
same,binding signal,[2],"1.41 fold enrichment (6-mer frequency, TF over GST control)"
same,binding signal,[3],"1.46 fold enrichment (6-mer frequency, TF over GST control)"
same,binding signal,[4],"1.37 fold enrichment (6-mer frequency, TF over GST control)"
same,binding signal,[5],"1.38 fold enrichment (6-mer frequency, TF over GST control)"
same,binding signal,[6],"1.32 fold enrichment (6-mer frequency, TF over GST control)"
same,binding signal,[7],"1.55 fold enrichment (6-mer frequency, TF over GST control)"
same,binding signal,[8],"1.32 fold enrichment (6-mer frequency, TF over GST control)"
same,binding signal,[9],"1.54 fold enrichment (6-mer frequency, TF over GST control)"
same,binding signal,[10],"1.42 fold enrichment (6-mer frequency, TF over GST control)"
same,binding signal,[11],"1.42 fold enrichment (6-mer frequency, TF over GST control)"
same,binding signal,[12],"1.26 fold enrichment (6-mer frequency, TF over GST control)"
same,binding signal,[13],"1.17 fold enrichment (6-mer frequency, TF over GST control)"
same,binding signal,[14],"1.4 fold enrichment (6-mer frequency, TF over GST control)"
same,binding signal,[15],"1.46 fold enrichment (6-mer frequency, TF over GST control)"
same,binding signal,[16],"1.3 fold enrichment (6-mer frequency, TF over GST control)"
same,binding signal,[17],"1.27 fold enrichment (6-mer frequency, TF over GST control)"
same,binding signal,[18],"1.17 fold enrichment (6-mer frequency, TF over GST control)"
same,binding signal,[19],"1.25 fold enrichment (6-mer frequency, TF over GST control)"
